Laboratory results taken from PubChem BioAssay (Tox21).
Results filed as inconclusive are left out. Active and inactive are the calls of the source. Unless noted, calls follow the shape of the full dose curve.

How the values were obtained:
[1] = Nuclear factor erythroid 2-related factor 2/antioxidant responsive element (Nrf2/ARE) small molecule agonists: qHTS cell viability counter screen in human keratinocytes (AID 1919968; active = well fitted curve in the direction sought with a large enough effect in the repeat runs; an effect the other way counts as inactive or inconclusive; also: nearly all actives have a fitted effect of over 55% in size)
Procedure, shortened: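 KeratinoSens HaCaT cells, 1,500/well, preincubated 5 h, then exposed to compounds in DMSO for 23 h at 37 C/5% CO2. Viability read as CellTiter-Fluor fluorescence after 1 h, in the same wells as the ARE-luciferase read.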

[2] = target: Gonadotropin-releasing hormone receptor (Homo sapiens) (UniProt P30968); experiment: Human gonadotropin-releasing hormone receptor (GnRHR) small molecule agonists, calcium flux assay in GnRHR-HEK293 cells (AID 1920063); also: nearly all actives have a fitted effect of over 35% in size
Gonadotropin-releasing hormone receptor (Homo sapiens), sequence (P30968 whole entry, looked up): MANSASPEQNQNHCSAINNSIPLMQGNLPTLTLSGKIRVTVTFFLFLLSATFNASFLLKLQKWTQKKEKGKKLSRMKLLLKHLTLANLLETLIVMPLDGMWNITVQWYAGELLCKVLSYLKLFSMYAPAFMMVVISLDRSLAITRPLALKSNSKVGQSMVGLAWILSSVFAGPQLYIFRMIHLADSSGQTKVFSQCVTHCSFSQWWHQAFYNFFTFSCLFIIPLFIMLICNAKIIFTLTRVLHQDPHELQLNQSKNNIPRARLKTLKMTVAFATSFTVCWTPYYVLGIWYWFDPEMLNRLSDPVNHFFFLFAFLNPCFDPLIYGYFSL
Procedure, shortened: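 HEK293 cells stably expressing human GnRHR were dye-loaded for 1 h at 37 C. Compound was added in agonist mode and fluorescence (Ex/Em 480/540) recorded kinetically for 3 min. Fifteen concentrations, triplicates.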

[3] = target: KiSS-1 receptor (Homo sapiens) (UniProt Q969F8); experiment: Human kisspeptin (KISS1R) small molecule agonists, calcium flux assay in KISS1R-HEK293 cells (AID 1920064; active = well fitted curve in the direction sought with a large enough effect in the repeat runs; an effect the other way counts as inactive or inconclusive)
KiSS-1 receptor (Homo sapiens), sequence (Q969F8 whole entry, looked up): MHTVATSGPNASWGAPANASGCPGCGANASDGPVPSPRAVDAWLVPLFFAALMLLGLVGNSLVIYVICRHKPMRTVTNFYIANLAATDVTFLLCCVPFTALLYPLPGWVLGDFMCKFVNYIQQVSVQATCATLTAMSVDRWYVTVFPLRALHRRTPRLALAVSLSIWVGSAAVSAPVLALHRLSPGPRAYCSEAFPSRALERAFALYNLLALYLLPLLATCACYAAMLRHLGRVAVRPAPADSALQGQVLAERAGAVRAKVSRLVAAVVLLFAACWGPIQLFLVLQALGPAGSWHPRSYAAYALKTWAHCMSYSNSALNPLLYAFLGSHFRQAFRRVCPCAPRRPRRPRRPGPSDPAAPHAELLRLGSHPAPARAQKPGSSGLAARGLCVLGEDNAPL
Procedure, shortened: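 HEK293 cells stably expressing human KISS1R were loaded with calcium dye for 1 h at 37 C, then given compound; fluorescence (Ex/Em 480/540) was read kinetically for 3 min. Fifteen concentrations, triplicate.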

[4] = p53 small molecule agonists, cell-based qHTS assay with human liver microsomes (AID 1963577);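 also: p53 response element beta-lactamase reporter cells with liver microsomes plus NADPH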
Procedure, shortened: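 p53RE-bla cells; 5 h settle, 37 C/5% CO2; cpd + HLM 0.5 mg/mL + NADPH 0.5 mg/mL (final); 16 h 37 C; LiveBLAzer 2 h RT dark; fluorescence readout.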

[5] = p53 small molecule agonists, cell-based qHTS assay with rat liver microsomes (AID 1963578)
Procedure, shortened: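 Rat liver microsome activation: microsomes 0.5 mg/mL, NADPH 0.5 mg/mL final; p53RE-bla cells, 16 h 37 C; LiveBLAzer readout, 2 h RT dark.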

[6] = p53 small molecule agonists, cell-based qHTS assay with human liver microsomes: qHTS cell viability counter screen (AID 1963579); also: nearly all actives have a fitted effect of over 45% in size
Procedure, shortened: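 Luminescent CellTiter-Glo read-out, 30 min at room temperature, gauged cytotoxicity in p53RE-bla cells exposed 16 h at 37 C to DMSO-dissolved compounds with metabolic activation by human liver microsomes and NADPH, each 0.5 mg/mL final.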

[7] = p53 small molecule agonists, cell-based qHTS assay with rat liver microsomes: qHTS cell viability counter screen (AID 1963580); also: nearly all actives have a fitted effect of over 45% in size
Procedure, shortened: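 p53RE-bla HCT-116 cells (4,000/well) rested 5 h at 37 C, then given Tox21 compounds in DMSO with rat liver microsomes (0.5 mg/mL final) plus NADPH (0.5 mg/mL final) for 16 h at 37 C. Viability read by CellTiter-Glo luminescence after 30 min at room temperature.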

[8] = p53 small molecule agonists, cell-based qHTS assay: qHTS cell viability counter screen (AID 1963581); also: nearly all actives have a fitted effect of over 45% in size
Procedure, shortened: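 p53RE-bla HCT-116 cells, compounds added 5 h after plating and incubated 16 h at 37 C. Cytotoxicity measured in the same wells as intracellular ATP by CellTiter-Glo luminescence after 30 min at room temperature.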

[9] = p53 small molecule agonists, cell-based qHTS assay (AID 1963582; active = well fitted activation curve with a large enough effect in the signal ratio in the repeat runs, not every such curve was filed as active; the % refers to the signal ratio)
Procedure, shortened: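 p53RE-bla reporter cells, compounds added in DMSO after 5 h plating, incubated 16 h at 37 C. Beta-lactamase read via 2 h room-temperature LiveBLAzer B/G FRET substrate, fluorescence intensity.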

[10] = target: 5-hydroxytryptamine receptor 2A (Homo sapiens) (UniProt P28223); experiment: 5-hydroxytryptamine receptor 2A (HTR2A) small molecule antagonists, cell-based qHTS assay (AID 1963586); also: nearly all actives have a fitted effect of over 45% in size
5-hydroxytryptamine receptor 2A (Homo sapiens), sequence (P28223 whole entry, looked up): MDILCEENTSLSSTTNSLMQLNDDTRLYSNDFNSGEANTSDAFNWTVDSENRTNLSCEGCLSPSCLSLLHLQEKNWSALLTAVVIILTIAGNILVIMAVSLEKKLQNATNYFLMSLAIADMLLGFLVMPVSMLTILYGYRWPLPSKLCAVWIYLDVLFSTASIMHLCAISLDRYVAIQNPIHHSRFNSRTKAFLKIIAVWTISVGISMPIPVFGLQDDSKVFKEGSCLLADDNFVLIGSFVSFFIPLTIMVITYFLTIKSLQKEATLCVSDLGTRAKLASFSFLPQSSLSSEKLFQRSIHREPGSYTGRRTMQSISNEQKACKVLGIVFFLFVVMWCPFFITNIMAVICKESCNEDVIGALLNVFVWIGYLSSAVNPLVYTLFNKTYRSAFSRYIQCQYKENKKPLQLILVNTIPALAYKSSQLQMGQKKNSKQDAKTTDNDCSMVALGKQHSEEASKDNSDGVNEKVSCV
Procedure, shortened: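 Antagonist-mode intracellular calcium assay: DOI (4 nM) added after 5 min compound pre-incubation at room temperature to dye-loaded HTR2A-CHO cells. Fluorescence followed for 3 min, sampled every second.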

[11] = target: 5-hydroxytryptamine receptor 2A (Homo sapiens) (UniProt P28223); experiment: 5-hydroxytryptamine receptor 2A (HTR2A) small molecule agonists, cell-based qHTS assay (AID 1963587); also: nearly all actives have a fitted effect of over 30% in size
Procedure, shortened: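 HTR2A-CHO cells, plated 18 h at 37 C/5% CO2, dye-loaded 1 h at 37 C; compounds in DMSO added by pin tool (agonist mode). Intracellular calcium flux read as kinetic fluorescence on FDSS over 2 min at 1 s intervals.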

[12] = target: Muscarinic acetylcholine receptor M1 (Homo sapiens) (UniProt P11229); experiment: Cholinergic receptor muscarinic 1 (CHRM1) small molecule antagonists, cell-based qHTS assay (AID 1963588); also: nearly all actives have a fitted effect of over 40% in size
Muscarinic acetylcholine receptor M1 (Homo sapiens), sequence (P11229 whole entry, looked up): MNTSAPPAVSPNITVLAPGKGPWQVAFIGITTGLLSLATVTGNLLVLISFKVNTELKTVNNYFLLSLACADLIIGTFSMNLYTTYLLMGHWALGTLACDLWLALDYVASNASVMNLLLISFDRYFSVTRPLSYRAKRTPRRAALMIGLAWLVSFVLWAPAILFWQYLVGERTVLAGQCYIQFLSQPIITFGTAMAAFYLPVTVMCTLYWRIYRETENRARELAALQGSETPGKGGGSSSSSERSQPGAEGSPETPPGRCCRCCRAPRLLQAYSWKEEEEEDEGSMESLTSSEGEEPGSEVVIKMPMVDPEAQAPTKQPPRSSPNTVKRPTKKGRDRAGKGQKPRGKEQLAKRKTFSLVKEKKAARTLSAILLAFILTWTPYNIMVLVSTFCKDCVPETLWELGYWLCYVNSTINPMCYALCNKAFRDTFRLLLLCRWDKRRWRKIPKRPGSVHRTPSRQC
Procedure, shortened: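 CHRM1-CHO calcium-flux assay, antagonist mode. Cells were seeded 18 h, dye-loaded 1 h at 37 C and given compound for 5 min at RT, then acetylcholine was added at 50nM. FDSS fluorescence was read 3 min; 15 concentrations, three runs.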

[13] = target: Muscarinic acetylcholine receptor M1 (Homo sapiens) (UniProt P11229); experiment: Cholinergic receptor muscarinic 1 (CHRM1) small molecule agonists, cell-based qHTS assay (AID 1963589); also: nearly all actives have a fitted effect of over 35% in size
Procedure, shortened: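 CHO cells stably expressing human CHRM1 were loaded with calcium dye for 1 h at 37 C, then compound was added in agonist mode. Intracellular calcium fluorescence was followed kinetically at 1 s intervals. Fifteen concentrations were tested in three independent runs.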

[14] = cAMP Responsive Elements (CRE) small molecule agonists, cell-based qHTS assay (AID 1963590)
Procedure, shortened: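 CRE-bla HEK 293T cells, 2,000/well in DMEM with 10% dialyzed FBS and 25 mM HEPES, pre-incubated 18 h at 37 C, then exposed to compound 3 h at 37 C. Beta-lactamase reporter read with LiveBLAzer B/G FRET substrate after 2 h at room temperature.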

[15] = cAMP Responsive Elements (CRE) small molecule antagonists, cell-based qHTS assay (AID 1963591; active = well fitted inhibition curve with a large enough effect in the signal ratio in the repeat runs, not every such curve was filed as active; the % refers to the signal ratio)
Procedure, shortened: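 CRE-bla HEK293T cells plated 18 h, then given compound plus NKH477 at 0.25 uM final for 3 h at 37C. Beta-lactamase reporter read with LiveBLAzer B/G FRET substrate after 2 h at room temperature.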

[16] = target: Beta-2 adrenergic receptor (Homo sapiens) (UniProt P07550); experiment: Adrenergic beta2 receptor (ADRB2) small molecule antagonists, cell-based qHTS assay (AID 1963592); also: series mostly up to about 92 µM; nearly all actives have a fitted effect of over 50% in size
Beta-2 adrenergic receptor (Homo sapiens), sequence (P07550 whole entry, looked up): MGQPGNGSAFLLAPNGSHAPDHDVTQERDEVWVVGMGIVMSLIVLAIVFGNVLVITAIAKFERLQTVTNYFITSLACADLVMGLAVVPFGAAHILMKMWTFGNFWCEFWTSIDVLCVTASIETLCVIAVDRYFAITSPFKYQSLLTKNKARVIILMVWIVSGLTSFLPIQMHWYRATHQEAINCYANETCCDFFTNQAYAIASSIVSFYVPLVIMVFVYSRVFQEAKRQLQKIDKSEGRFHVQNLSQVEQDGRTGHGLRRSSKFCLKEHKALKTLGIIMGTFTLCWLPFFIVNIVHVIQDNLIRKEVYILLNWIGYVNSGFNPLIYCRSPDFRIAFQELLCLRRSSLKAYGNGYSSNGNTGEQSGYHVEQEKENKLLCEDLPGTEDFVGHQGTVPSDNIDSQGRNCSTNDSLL
Procedure, shortened: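 Cells (CHO, stable ADRB2 overexpression) incubated 18-20hr at 37C; compounds added from DMSO; agonist mix (1nM isoproterenol, 100uM IBMX, 25uM Ro-20-1724) added; 0.5hr RT; d2-cAMP and anti-cAMP-cryptate added; 1hr RT; 665/615 nm read.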

[17] = target: D(2) dopamine receptor (Homo sapiens) (UniProt P14416); experiment: Dopamine D2 receptor (DRD2) small molecule agonists, cell-based qHTS assay (AID 1963594); also: nearly all actives have a fitted effect of over 35% in size
D(2) dopamine receptor (Homo sapiens), sequence (P14416 whole entry, looked up): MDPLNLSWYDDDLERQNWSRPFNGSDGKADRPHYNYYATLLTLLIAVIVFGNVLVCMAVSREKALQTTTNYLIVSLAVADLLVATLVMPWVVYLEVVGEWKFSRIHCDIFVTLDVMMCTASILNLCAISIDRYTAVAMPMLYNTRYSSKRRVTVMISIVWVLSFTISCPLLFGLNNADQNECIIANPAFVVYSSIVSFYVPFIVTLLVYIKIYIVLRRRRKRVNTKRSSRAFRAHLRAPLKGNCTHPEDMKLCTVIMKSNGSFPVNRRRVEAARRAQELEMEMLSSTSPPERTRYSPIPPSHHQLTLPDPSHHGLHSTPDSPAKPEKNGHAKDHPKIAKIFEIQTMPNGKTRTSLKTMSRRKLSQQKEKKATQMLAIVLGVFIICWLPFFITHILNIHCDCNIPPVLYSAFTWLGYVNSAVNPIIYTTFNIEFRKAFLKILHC
Procedure, shortened: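 HEK293 cells stably expressing DRD2 were cultured 24 h at 37 C, then given Ro20-1724 (0.1 mM final) and compounds for 10 min at room temperature. NKH477 (200nM) was then added for 30 min. cAMP was read by HTRF.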

[18] = target: D(2) dopamine receptor (Homo sapiens) (UniProt P14416); experiment: Dopamine D2 receptor (DRD2) small molecule antagonists, cell-based qHTS assay (AID 1963595; active = well fitted inhibition curve with a large enough effect in the signal ratio in the repeat runs, with a control signal flat; the % refers to the signal ratio)
Procedure, shortened: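 Antagonist mode in DRD2-HEK293 cells: after compound addition with 0.1 mM Ro20-1724, cells received quinpirole (12 nM) and NKH477 (200 nM) for 30 min at room temperature; HTRF cAMP read after 1 h detection.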

[19] = target: Beta-2 adrenergic receptor (Homo sapiens) (UniProt P07550); experiment: Adrenergic beta2 receptor (ADRB2) small molecule agonists, cell-based qHTS assay (AID 1963593);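 also: CHO cells stably overexpressing human ADRB2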
Procedure, shortened: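 CHO cells stably over-expressing ADRB2 were plated overnight at 37C, then dosed with compounds plus a stimulation mix containing 100uM IBMX and 25uM Ro-20-1724 for 0.5hr at room temperature. cAMP was measured by HTRF competition, 1hr.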

[20] = G protein-coupled receptor (GPCR) small molecule agonists, calcium flux assay: HEK293 wild type cell line counter screen (AID 1920065)
Procedure, shortened: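 Wild-type HEK293 cells plated 18 h, loaded with calcium dye 1 h at 37 C, then compounds added in agonist mode (ATP as positive control). Kinetic fluorescence Ex/Em 480/540 recorded 3 min at 1 sec intervals; 15 concentrations, triplicate.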

Measured: Potency

CC(=O)SC[C@@H](C)C(=O)N1CCC[C@H]1C(=O)N[C@@H](Cc1ccccc1)C(=O)O
not listed: [19] | [20]
inactive: all other assays above

CCOC(=O)OC(=O)OCC
not listed: [13] | [20]
inactive: all other assays above

CC(=O)Nc1ccc(C)cc1
not listed: [19] | [20]
inactive: all other assays above

c1ccc(CNc2ncnc3c2ncn3C2CCCCO2)cc1 (centres undefined)
not listed: [2] | [19]
inactive: all other assays above

CC(C)c1ccccc1O
not listed: [16] | [20]
inactive: all other assays above

O=C(O)C(=O)Nc1cccc(-c2nn[nH]n2)c1
not listed: [8] | [16] | [20]
inactive: all other assays above

CC(=O)N[C@@H](CC(C)C)C(=O)O
not listed: [2] | [14] | [17]
inactive: all other assays above
